Sampled rows, rich in hits. Any-hit rate of the full collection: about 2.1%.
M18AAP inhibitor = PfM18AAP inhibitors, malaria aminopeptidase, primary screen, biochemical, QFRET, recombinant enzyme; inhibition, % at 7.35 µM; AID 1822, 2009; M18 aspartyl aminopeptidase (Plasmodium falciparum 3D7); H-Glu-NHMec fluorogenic cleavage; 1.2% of 290,000 active;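 active means inhibition above the campaign mean inhibition over all tested compounds plus 3 SD, cut at about 28% in these data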;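 further: 0% = plate median of test compound wells and 100% = 2 mM ZnCl2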
Rin1-Abl PPI inh = inhibitors of Rin1-Abl protein binding, primary screen, biochemical, TR-FRET; Tyrosine-protein kinase ABL1 (Homo sapiens) + Ras and Rab interactor 1 (Homo sapiens), …; inhibition, % at 7.35 µM; 0.4% of 360,000 active; AID 588664, 2011; in the data active means inhibition above about 5%, passing the limit was not always enough
Target sequence (P00519 whole entry, looked up): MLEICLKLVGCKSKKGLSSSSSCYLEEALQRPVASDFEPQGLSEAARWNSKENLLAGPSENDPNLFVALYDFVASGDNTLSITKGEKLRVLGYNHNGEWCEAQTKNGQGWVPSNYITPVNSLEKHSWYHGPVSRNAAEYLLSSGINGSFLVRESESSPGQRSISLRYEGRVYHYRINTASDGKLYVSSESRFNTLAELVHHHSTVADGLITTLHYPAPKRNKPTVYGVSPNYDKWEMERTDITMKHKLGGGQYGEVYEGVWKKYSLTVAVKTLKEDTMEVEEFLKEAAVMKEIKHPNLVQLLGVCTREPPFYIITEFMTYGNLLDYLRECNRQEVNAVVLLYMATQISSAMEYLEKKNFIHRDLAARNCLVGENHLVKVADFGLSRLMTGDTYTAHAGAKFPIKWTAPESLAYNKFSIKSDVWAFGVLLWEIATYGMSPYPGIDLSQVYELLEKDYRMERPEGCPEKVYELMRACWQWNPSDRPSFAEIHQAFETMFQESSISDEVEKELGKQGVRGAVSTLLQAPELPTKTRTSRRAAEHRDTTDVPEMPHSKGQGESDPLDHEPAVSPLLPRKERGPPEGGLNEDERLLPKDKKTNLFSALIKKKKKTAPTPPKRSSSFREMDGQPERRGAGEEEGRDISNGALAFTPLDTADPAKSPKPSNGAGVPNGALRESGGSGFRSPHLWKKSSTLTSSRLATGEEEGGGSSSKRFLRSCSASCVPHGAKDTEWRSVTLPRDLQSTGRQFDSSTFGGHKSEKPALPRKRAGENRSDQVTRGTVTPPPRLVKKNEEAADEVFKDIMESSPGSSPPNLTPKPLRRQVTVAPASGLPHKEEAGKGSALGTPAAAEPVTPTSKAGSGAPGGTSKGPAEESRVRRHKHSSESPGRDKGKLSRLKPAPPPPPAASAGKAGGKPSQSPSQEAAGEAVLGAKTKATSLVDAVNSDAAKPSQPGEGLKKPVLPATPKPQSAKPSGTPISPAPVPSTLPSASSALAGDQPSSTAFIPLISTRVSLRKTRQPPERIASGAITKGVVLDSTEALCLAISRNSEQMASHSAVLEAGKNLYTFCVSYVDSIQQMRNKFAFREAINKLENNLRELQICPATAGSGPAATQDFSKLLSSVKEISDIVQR
Target sequence (Q13671 whole entry, looked up): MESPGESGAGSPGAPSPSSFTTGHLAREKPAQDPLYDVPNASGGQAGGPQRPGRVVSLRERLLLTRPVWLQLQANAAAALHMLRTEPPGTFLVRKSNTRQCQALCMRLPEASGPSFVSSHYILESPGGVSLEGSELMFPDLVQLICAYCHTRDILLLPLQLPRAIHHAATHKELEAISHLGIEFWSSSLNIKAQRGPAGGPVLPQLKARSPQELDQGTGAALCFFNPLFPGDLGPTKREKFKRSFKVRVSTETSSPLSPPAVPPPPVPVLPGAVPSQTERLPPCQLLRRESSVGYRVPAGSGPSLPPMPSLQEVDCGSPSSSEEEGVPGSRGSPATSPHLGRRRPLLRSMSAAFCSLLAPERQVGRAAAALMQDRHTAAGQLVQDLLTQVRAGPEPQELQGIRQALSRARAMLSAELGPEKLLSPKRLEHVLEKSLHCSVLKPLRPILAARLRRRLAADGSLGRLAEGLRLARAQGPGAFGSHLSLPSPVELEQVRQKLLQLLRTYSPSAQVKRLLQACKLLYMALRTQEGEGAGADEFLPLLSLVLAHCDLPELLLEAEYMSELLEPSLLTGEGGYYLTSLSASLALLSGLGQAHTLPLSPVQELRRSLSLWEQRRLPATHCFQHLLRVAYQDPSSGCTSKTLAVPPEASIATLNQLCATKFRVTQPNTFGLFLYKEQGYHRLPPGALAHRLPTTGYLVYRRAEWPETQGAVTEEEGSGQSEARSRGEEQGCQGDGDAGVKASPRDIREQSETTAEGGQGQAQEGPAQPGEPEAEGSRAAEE
Calb FLC = C. albicans growth inhibition with fluconazole, primary screen, CaCi-2 strain, Alamar Blue fluorescence; C. albicans CaCi-2 (fluconazole-resistant clinical isolate) + fluconazole, 48 h; growth inhibition, % (test concentration not listed); 0.57% of 300,000 active; AID 1979, 2009;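 active means growth inhibition above about 58% in most replicates, limit read from the data, passing the limit was not always enough; inconclusive means exactly half the replicates above a set limit; inactive means most replicates below a set limit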;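 further: all wells also contain fluconazole at 8 µg/ml as a sub-toxic cotreatment; 0% = median of DMSO wells and 100% = median of geldanamycin control wells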
CTSL1 counter = Fasciola hepatica cathepsin L1 inhibitors, primary screen, counter-screen for PFM18AAP inhibitor project, biochemical, QFRET, fluorogenic peptide substrate; recombinant F. hepatica cathepsin L1, Z-Leu-Arg-MCA fluorescence; inhibition, % at 5.96 µM; 0.49% of 300,000 active;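 active means inhibition above the mean of all tested compounds plus 3 SD, set per screening campaign, cut at about 17% in these data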;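 further: 0% = plate median of test compound wells and 100% = 1 µM Z-Phe-Ala-diazomethylketone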
An asterisk follows results filed as active; ? = inconclusive; . = not tested or not shown.

SMILES	M18AAP inhibitor	Rin1-Abl PPI inh	Calb FLC	CTSL1 counter
O=C(Nc1cccc(-n2cnnn2)c1)c1cccs1	6	4	8	7
O=C(CSc1nnc(NC(=O)c2ccccc2Cl)s1)Nc1ccc2c(c1)oc1ccccc12	-4	.	33	2
O=[N+]([O-])c1cccnc1N/N=C/c1ccccc1O	9	2	-18	0
Nc1ccc(C(=O)Nc2nc3ccccc3s2)cc1	3	2	-14	11
CCCOC(=O)c1c(-c2ccc(C)cc2C)csc1NC(=O)C1C2CCC(O2)C1C(=O)O (centres undefined)	30*	1	19	1
Cc1nc(-n2[nH]c3c(c2=O)CCCC3)[nH]c(=O)c1Cc1ccccc1	15	-5	89*	3
COCc1cc(S(=O)c2ccc(Cl)cc2)nc(C)n1 (centres undefined)	-36	-3	-32	.
CCOC(=O)c1c(-c2ccc(C)o2)csc1NC(=O)COC(=O)c1ccc(NC(N)=O)cc1	-48	1	3	19*
COc1cc(/C=C/C(=O)NC(=O)c2ccccc2O)ccc1OC(C)=O	8	-4	5	2
O=C(O)/C=C/C(=O)N1N=C(c2ccco2)CC1c1ccco1 (centres undefined)	5	2	-4	35*
O=C1NC(=O)/C(=C/c2ccc(-c3cc(C(=O)O)ccc3Cl)o2)S1	13	0	20	1
CC(C)C(Sc1nc(-c2ccccc2)cc(-c2ccccc2)c1C#N)C(=O)O (centres undefined)	-3	-4	87*	0
CCn1c(=O)n(CC)c2cc(N3CCCC3)c(NC(=O)c3cccc(Cl)c3)cc21	32*	2	2	1
CCC(=O)N(CCc1ccc(S(N)(=O)=O)cc1)C1CC(=O)N(c2ccc(OC)cc2)C1=O (centres undefined)	3	-4	-1	0
O=C1CCCC2=C1C(c1ccc(O)c(O)c1)c1c(ccc3ncccc13)N2 (centres undefined)	77*	-1	-3	-7
CCOc1ccc(C(=O)Nn2cnnc2)cc1OCC	29*	-1	3	-1
CCOC(=O)Nc1ccc(NS(=O)(=O)c2ccc(C)cc2)cc1	-15	0	-3	-3
Nc1cccc2c(=O)c3ccccc3[nH]c12	29*	0	32	-5
O=C(CNC(=O)c1ccccc1)OC(C(=O)Nc1cc(C(F)(F)F)ccc1Cl)c1ccccc1 (centres undefined)	12	-2	11	28*
CC(=O)C1CCC2C3CC(C)C4=CC(=O)CCC4(C)C3C(=O)CC12C (centres undefined)	.	6	.	.
CCN(CC)c1cc(Cl)c2nonc2c1N	2	-1	-2	0
Cc1ccc(N(C(=O)NC2CCCCC2)C2=NCCCCC2)cc1	-7	-2	-11	-2
COc1ccc(C(CNC(=O)CSc2ccccc2F)N2CCOCC2)cc1 (centres undefined)	.	0	1	-7
C/C(CCC(C)C)=N\NC(=S)Nc1cc(S(=O)(=O)N2CCOCC2)ccc1N1CCOCC1	28*	-1	26	2
C=CCNC(=S)Nc1sc2c(c1C(=O)OCC)CC(C)(CC)OC2 (centres undefined)	0	0	98*	-5
SMILES	M18AAP inhibitor	Rin1-Abl PPI inh	Calb FLC	CTSL1 counter
Cc1onc(-c2ccccc2)c1C(=O)NNC(=S)NC(=O)c1ccc(Cl)cc1Cl	-6	0	1	-5
O=C(NC(=S)Nc1cc(C(F)(F)F)ccc1Cl)c1ccccc1	14	-4	12	2
CC(C)C[C@H](NC(=O)OC(C)(C)C)c1nnc(SCC(=O)Nc2ccc(Br)cc2)o1	1	2	-6	99*
Cc1scc(-c2n[nH]c(=S)n2Cc2ccccc2)c1C	32*	0	-20	2
O=C1NC(c2cccs2)Nc2sc3c(c21)CCCC3 (centres undefined)	13	-3	-2	1
COc1ccc(-n2nc(C(=O)NCC(=O)N3CCN(c4ccccc4)CC3)c3ccccc3c2=O)c(OC)c1	-14	1	79*	-1
C/C(=N\S(=O)(=O)c1ccc(C)cc1)Nc1cc(C(C)C)c(O)cc1C	29*	-1	-8	0
CC1=NN(c2ccccc2)C(=O)C1=Cc1ccccc1	.	29*	.	.
COc1ccc(C(=O)n2nc(-c3ccccc3)nc2N)cc1OC	4	1	-7	-2
COc1cccc(/C=N/NC(=O)c2cc(-c3cccn3C)n[nH]2)c1O	5	0	103*	0
O=C(O)C1CCc2sc3[nH]c(=S)n(-c4ccccc4)c(=O)c3c21 (centres undefined)	31*	-2	10	2
O=S(=O)(NCc1ccccc1)c1ccc(Cl)cc1	12	-2	-5	1
Cc1c(NC(=O)CSCc2ccc(Cl)cc2Cl)cccc1C(=O)O	3	-5	-3	19*
Cc1ccc(OCCOCCN2CCN(C)CC2)c([N+](=O)[O-])c1	6	-2	-8	18*
COc1ccccc1N1CCN(C(=O)c2cc3cc(Cl)ccc3[nH]2)CC1	7	0	114*	3
CC(C)Cn1c(=S)[nH]c2cc(Cl)ccc21	5	1	0	2
CC(=O)Nc1ccc(C=NNc2ccc([N+](=O)[O-])cc2S(=O)(=O)Nc2ccccc2C(=O)O)cc1	.	4	.	.
Cc1ccc(N=Nc2c(=O)[nH]n3c(C)cc(C)nc23)cc1	2	-6	3	1
O=C1C(Cl)=C(N2CCCCCC2)C(=O)N1c1ccc(Br)cc1	4	-1	1	7
C=CCc1cccc(/C=N/NC(=O)CNc2ccccc2)c1O	0	3	-6	-4
O=C(O)C1C2C=CC(C2)C1C(=O)Nc1ccc2c(c1)OCCO2 (centres undefined)	-1	0	-7	0
COc1ccc(S(=O)(=O)Nc2ccccc2C(=O)NCc2ccco2)cc1	-8	-3	4	5
C=CCN1C(=O)c2ccc(C(=O)N(CCOC)c3c(N)n(CCCC)c(=O)[nH]c3=O)cc2C1=O	.	1	1	1
CCCCC(=O)NC(c1ccc(N(C)C)cc1)c1ccc2cccnc2c1O (centres undefined)	12	2	94*	4
Cc1cccn2c(=O)c3cc(C(=O)NCc4ccco4)c(=N)n(CCOCCO)c3nc12	29*	-10	6	8
SMILES	M18AAP inhibitor	Rin1-Abl PPI inh	Calb FLC	CTSL1 counter
O=C(Nc1cccc2nsnc12)c1ccc(-c2cccc(Cl)c2)o1	-27	-2	.	6
COc1ccc(-c2oc(NC(=O)CCl)c(C#N)c2-c2ccc(OC)cc2)cc1	-4	0	-5	61*
Cc1cccc(OCC(=O)Nc2ccc3oc(=O)ccc3c2)c1C	0	-2	8	11
NC(CCCCc1ccccc1)c1cccc2ccccc12 (centres undefined)	.	.	-5	2
O=C(Nc1cccc(Cl)c1)Nc1nccs1	3	-3	80*	-3
O=c1cnnc(N/N=C/c2c[nH]c3ccccc23)[nH]1	29*	-2	-2	10
CC(=O)Nc1cccc(-c2nc3ccccc3[nH]2)c1	-3	1	-3	1
C(=N\Nc1nc2ccccc2[nH]1)/c1ccc2c(c1)OCO2	29*	-1	-7	.
O=C1C(Cl)=C(N2CCOCC2)C(=O)N1c1cccc(Cl)c1	12	2	13	57*
NNc1nc2c(Cl)c(Cl)ccc2s1	30*	0	-2	-1

Screens as filed in PubChem.
